Screening results deposited in PubChem BioAssay by University of Kansas High Throughput Screening Laboratory.
Shown is part of a subset that was picked to be rich in hits.
Pf apPOL inh: Pf-apPOL DNA polymerase inhibition | Recombinant Pf-apPOL, molecular beacon fluorescence, 1.5 h | 210,000 tested, 0.25% active | inhibition, % at 10 µM
mHTT CaM bind: inhibitors of human mutant huntingtin-calmodulin interaction; P42858; AlphaScreen His-mHTT/GST-CaM binding, luminescence; inhibition, % at 15 µM; 190,000 tested, 3.6% active; AID 1671202;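 also: 0% = both proteins with DMSO and 100% = one protein alone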
* hit, by the source's call; nt = not tested or not shown; ! = repeats disagree. Rule as the data show it: active = inhibition above about 50%; inactive = the rest.

SMILES	Pf apPOL inh	mHTT CaM bind
COC(=O)N1CCc2ccc(F)cc2C1C(=O)Nc1cccc2nsnc12 (stereo not drawn)	4	-8
O=C(O)c1ccccc1C(=O)c1ccc(N2CCCCC2)c([N+](=O)[O-])c1	-10	3
CCc1[nH]nc2c1C(c1ccccc1[N+](=O)[O-])C(C#N)=C(N)O2 (stereo not drawn)	9	11
COc1ccc(CC(=O)N2CCc3ccccc3C2)cc1	-5	4
O=C1C2=C(Nc3ccccc3SC2c2ccco2)c2ccccc21 (stereo not drawn)	0	69*
O=[N+]([O-])c1ccc(N2CCN(S(=O)(=O)c3ccc(Cl)cc3)CC2)cc1	3	5
Cc1ccc(C)c(NS(=O)(=O)Cc2ccccc2)c1	0	-12
COc1ccc(C=C2Oc3c(ccc4c3CN(Cc3ccncc3)CO4)C2=O)c(OC)c1	-26	49
O=C(Cc1csc(SCC(=O)c2cccs2)n1)NCCc1c[nH]c2ccccc12	-8	30
CC(NC(=O)C1CCN(C(=O)c2ccc(F)cc2)CC1)c1ccccc1 (stereo not drawn)	-11	-1
Cc1ccc(C(=O)ON=C(N)c2ccc(Oc3c(Cl)cncc3Cl)cc2)cc1	-4	nt
Cc1ccccc1Cc1c(C)nc2c(C(=O)NC3CCCC3)cnn2c1C	-9	-1
Cn1c(SCC(=O)Nc2ccccc2C(F)(F)F)nc2c([nH]c3ccccc32)c1=O	-6	1
COc1cc(NC(=O)c2ccc(Cl)c(Cl)c2)c(OC)cc1Cl	-7	0
CCN1C(=O)Cc2ccccc2C1C(=O)N1CCN(c2cccc(Cl)c2)CC1 (stereo not drawn)	3	5
O=C1C=CC(=O)C(C2=C3C(=O)N(CCc4c[nH]c5ccccc45)CC(=O)N3CCC2)=C1	-3	63*
O=C(CSc1nnc(NC(=O)c2cccs2)s1)NCc1ccccc1Cl	-3	-4
Cc1cccc(OCC(=O)N2CCc3c(c(C(=O)NCc4ccc(F)cc4)nn3C)C2)c1	-8	55*
CNC(=O)N1CCCC(c2cccc(C(=O)N3CCN(c4ccccc4C)CC3)c2)C1 (stereo not drawn)	-7	39
NC(=O)c1ccccc1NC(=O)c1ccccc1[N+](=O)[O-]	-4	2
CC(=O)C1=C(O)C(=O)N(c2ccccn2)C1c1ccc([N+](=O)[O-])cc1 (stereo not drawn)	2	2
O=[N+]([O-])c1ccccc1CNc1ccc2c(c1)CCC2	-2	94*
Brc1ccc2c(c1)C1CC(c3cccs3)=NN1C1(CCCC1)O2 (stereo not drawn)	-3	72*
CCCC(=O)NC(c1ccc(C)cc1)c1cc(Cl)c2cccnc2c1O (stereo not drawn)	-1	29
CCCc1ccc(Oc2cn[nH]c2-c2ccc(O)c(C)c2O)cc1	-7	90*
SMILES	Pf apPOL inh	mHTT CaM bind
Cc1cc2c(N3CCC(C(=O)Nc4ccc(F)c(F)c4)CC3)nccc2s1	-2	5
COc1ccc(OC)c(C(O)CN2CCN(c3cccc(C)c3C)CC2)c1 (stereo not drawn)	-3	9
CC1=C(C)CC(C(=O)NCc2csc3ccccc23)C(C(=O)O)C1 (stereo not drawn)	-5	nt
Cc1nc2c(C(=O)NCc3ccccc3)c[nH]n2c(=O)c1Cc1ccccc1Cl	-2	40
Cc1onc(-c2ccccc2)c1C(=O)Nc1cc2cccc([N+](=O)[O-])c2oc1=O	-1	2
Cc1ccc(NC(=O)CN2CCC3(CC2)N=C(c2ccccc2)C(=O)N3)cc1F	-3	55*
O=C1C=CC(=NS(=O)(=O)c2ccc(Cl)cc2)c2ccccc21	-2	98*
COc1ccc(NC(=O)c2cccc(N3CCNC(c4ccccc4)C3)n2)c(OC)c1 (stereo not drawn)	-8	70*
COc1ccc(S(=O)(=O)n2cccn2)cc1	2	-4
C[C@H](c1ccccc1)N1C[C@@H](COCc2ccccc2)Oc2cc(N3CCC[C@@H]3CO)ccc2S1(=O)=O	-4	68*
COc1cccc(C2=NN(C(=O)CN3CCOCC3)C(c3ccccc3F)C2)c1 (stereo not drawn)	0	29
Cc1cc(O)c2c(c1)OC(=Cc1ccccc1)C2=O	-15	53*
NC(Cc1c[nH]c2ccc(O)cc12)C(=O)O (stereo not drawn)	-2	nt
C[C@H]1[C@@H](c2ccccc2)Oc2c(Cl)cccc2S(=O)(=O)N1Cc1cccc(Cl)c1	-3	59*
CCn1c(N2CCC(C(=O)NCc3ccc(OC)cc3)CC2)cc(=O)n(C)c1=O	-6	57*
COc1cc(C=Nc2ccc(Cl)c(Cl)c2)ccc1O	3	2
COc1cc(C2C(C#N)=C(N)Oc3c2c(C)nn3-c2cccc(Cl)c2)cc(OC)c1O (stereo not drawn)	-2	64*
N#Cc1nc(COc2ccccc2Cl)oc1N1CCN(Cc2ccccc2)CC1	-2	52*
Clc1ccc(C2CC(c3ccccc3)Nc3ncnn32)cc1 (stereo not drawn)	-4	11
CCc1ccccc1-n1c(SCC(=O)NCc2ccccc2)nc2n[nH]c(C)c2c1=N	-1	28
Cc1ccc(C2=NN(C(=O)CN3CCOCC3)C(c3ccccc3F)C2)cc1 (stereo not drawn)	-6	40
